# F508del corr = CFTR F508del correction in bronchial cells | actives 0.36% (n = 350,000) | CFBE cells, YFP halide quenching; stimulated with forskolin plus potentiator P3; % fluorescence drop versus neutral controls | activity (quench increase), % at 7.58 µM;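 active means mean added fluorescence quench of at least 8% versus neutral control, with both replicates also reaching 8%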;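 further: cells transiently co-express mutant CFTR-F508del with the halide-sensitive YFP; corrector assay measuring rescue of mutant channel to the surface after 24 h compound exposure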
# GSIS activator = GLuc luminescence reporter in INS-1E cells, primary screen for activators of glucose-dependent secretion of insulin. activation, % at 16.6 µM. INS-1E GLuc reporter insulin secretion, 2-3 h. AID 743287. actives 0.61% (n = 370,000);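 active means lowest replicate activation of at least 40%, so every replicate reaches that level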;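 further: 0% = median of neutral control wells and 100% = median of IBMX positive control wells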
# Env fusion inh = HIV envelope-mediated fusion inhibition; actives 1.1% (n = 360,000); inhibition, % at 12.3 µM; HeLa-JRFL Env/CEM21 cell fusion, luciferase;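 active means mean replicate inhibition score of at least 50 and every replicate individually at or above 50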;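 further: 0% = plate neutral controls and 100% = maraviroc near 300 nM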
# PGC1a acetyl inh = PGC1a acetylation modulation, inhibitor mode; U2OS PGC1a acetylation, AlphaScreen anti-acetyl-lysine; with virally co-expressed GCN5 acetyltransferase; inhibition, % at 15.6 µM; actives 0.17% (n = 350,000); AID 651687;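 active means every replicate shows inhibition of at least 40%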;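 further: 0% = neutral control wells and 100% = positive control wells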
# EWS-Fli inh = EWS/Fli transcriptional activity inhibition; A673 NR0B1-luciferase reporter, viability-normalised; inhibition, % at 12.6 µM; actives 0.67% (n = 350,000);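 active means mean inhibition of at least 50% after viability correction, with every replicate also passing that limit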;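 further: firefly luciferase signal divided by Alamar Blue viability fluorescence both relative to DMSO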
# PAX8 inh HTS = inhibitors of PAX8 transcriptional activity in RMG-I cells; RMG-I TPO-luciferase reporter, SteadyGlo, 24 h; actives 1.2% (n = 360,000); inhibition, % at 12.6 µM;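 active means mean replicate inhibition at least 60% with every replicate also reaching 60%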;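 further: luciferase light reporting Pax8 driven TPO promoter activity; plate controls were median of neutral control wells for no effect and mitoxantrone controls for full effect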
# The depositor's hits bear a star; / = not tested or not shown; [ ] = dose if it differs, or a comment. Compounds with a hit are over-represented: about 2.7% of the library has one in this group of screens.
SMILES,F508del corr,GSIS activator,Env fusion inh,PGC1a acetyl inh,EWS-Fli inh,PAX8 inh HTS
Cc1cc(C(=O)CSc2ncnc3ccccc23)c(C)n1C1CC1,1.9,-1.0,-6.7,-0.2,-69.1,-27.2
C[C@@H]1CN([C@@H](C)CO)C(=O)c2cc(NC(=O)Nc3ccc4c(c3)OCO4)ccc2O[C@H]1CN(C)C(=O)NC1CCCCC1,1.7,1.8,-5.4[16.7 µM],12.8,-42.0,/
Cc1ccc(S(=O)(=O)Nc2ccc3c(c2)C(=O)N([C@@H](C)CO)C[C@@H](C)[C@@H](CN(C)C)OCCCC[C@H](C)O3)cc1,0.5,5.4,-62.3[16.7 µM],0.8,-7.4,86.8*
Nc1cccc2nsnc12,0.6,-9.8,-2.7,1.6,27.0,5.2
COC(=O)c1c(C)[nH]c(C(=O)/C=C/c2ccc(C)cc2)c1C,-2.3,-5.3,8.1,14.0,91.2*,9.9
O=S(=O)(c1ccc(F)cc1)c1nc(-c2ccco2)oc1Nc1ccccc1,0.9,1.1,65.5*,-11.8,-13.9,-0.5
N#CC1=C(N)Oc2cc(N)ccc2C1c1cc(Br)cs1 (stereo unspecified),/,/,-10.0,-45.2,58.4*,28.2
COc1cc2c(cc1[N+](=O)[O-])n(C(C)C)c(=O)n2C(C)C,3.9,58.3*,4.5,/,2.5,-9.9
CC(C)(C)c1nnc(NC(=O)CCS(=O)(=O)Cc2ccccc2)s1,1.5,-0.8,-6.9,-22.3,-6.2,84.4*
C[C@@H]1CCCCO[C@@H](CN(C)Cc2ccc3c(c2)OCO3)[C@@H](C)CN([C@@H](C)CO)C(=O)c2cc(NC(=O)Nc3ccc4c(c3)OCO4)ccc2O1,0.7,-36.9,-8.0[16.7 µM],-11.1,-2.9,-9.2
Nc1cc2nsnc2cc1Br,/,/,/,60.5*,/,/
CCN(CCNC(=O)C1CCN(Cc2nc(-c3cccc(Cl)c3)oc2C)CC1)c1ccccc1,/,/,55.3*,-10.0,/,/
CN(C)/C=N/c1c(C#N)cnn1-c1ncnc2sc(-c3ccccc3)cc12,/,73.8*,/,/,/,/
COC(=O)[C@@]12C[C@@H](CC(=O)N3CCN(C(=O)c4ccco4)CC3)C(=O)N(Cc3ccc4c(c3)OCO4)C1=CCC(C)(C)C2,-2.2,-47.9,16.1,/,-1.5,-10.0
NS(=O)(=O)c1ccc(NC(=O)c2ccc(S(=O)(=O)N3CCc4ccccc43)cc2)cc1,5.1,0.6,17.7,2.0,12.4,9.8
O=C(NC1CC1)c1ccc2c(c1)C1C3CCC(C3)C1C(c1ccccc1)N2 (stereo unspecified),-1.0,-19.6,/,/,-2.7,115.3*
C[C@H](CO)N1C[C@H](C)[C@H](CN(C)S(=O)(=O)c2ccc(F)cc2)Oc2ccc(NS(=O)(=O)c3ccc(Cl)cc3)cc2CC1=O,-1.4,-9.9,58.8*[16.7 µM],12.7,-0.6,1.1
COc1ccc(-c2cn(-c3ccccc3)c(=S)[nH]2)cc1OC,0.5,-3.5,62.2*,-2.7,-1.6,-4.5
CO[C@@H]1CC[C@@H]2CCOc3c(C#N)cccc3C(=O)N(C)C[C@@H](c3ccccc3)CC(=O)N(C)C[C@@H]1O2,1.3,3.4,7.4[16.7 µM],-4.6,-3.6,1.7
CNC[C@@H]1Oc2c(NS(=O)(=O)c3ccc(C)cc3)cccc2C(=O)N([C@H](C)CO)C[C@@H]1C,-1.8,18.2,/,-1.8,3.2,-4.4
CC(Sc1nc(-c2ccccc2)cc(C(F)(F)F)n1)C(=O)N1CCCCC1 (stereo unspecified),/,/,/,-19.3,/,/
C[C@H](CO)N1C[C@H](C)[C@@H](CN(C)Cc2ccc(C(=O)O)cc2)Oc2ccc(NC(=O)CCC(F)(F)F)cc2C1=O,0.9,-3.9,/,-2.8,-4.4,4.8
COCC(=O)N1[C@@H](CO)[C@@H](c2ccccc2)C12CN(C(=O)NC1CCCCC1)C2,-1.4,-11.7,/,6.6,6.7,/
Cc1cc(C)nc(/N=C(\N)Nc2ccc(OCc3ccccc3)cc2)n1,2.1,-36.6,13.1,-18.9,33.1,53.6
CCS(=O)(=O)Nc1ccc2c(c1)C(=O)N(C)C[C@@H](OC)[C@H](C)CN(CCC(F)(F)F)[C@@H](C)CO2,4.4,-2.4,-24.1[16.7 µM],9.6,9.9,-4.1
SMILES,F508del corr,GSIS activator,Env fusion inh,PGC1a acetyl inh,EWS-Fli inh,PAX8 inh HTS
O=C([C@H]1[C@H](CO)[C@H]2Cn3c(cccc3=O)[C@H]2N1C(=O)CC1CC1)N1CCCCC1,-1.5,2.0,/,-5.6,1.6,-14.7
COC(=O)Cn1cc(C#N)c2ccccc21,/,69.7*,/,8.9,/,/
C/C(=N\NC(=O)CO/N=C(\C)c1cccs1)c1ccc(N)cc1,-1.3,45.8*,6.7,11.0,4.4,-8.5
CCCC(=O)Nc1ccc2c(c1)OC[C@H](C)N(Cc1ccccc1F)C[C@H](C)[C@@H](OC)CN(C)C2=O,-1.3,-28.9,/,-6.3,-0.2,14.8
Cc1nc2c(o1)C(=O)c1ccccc1C2=Nc1ccccc1,-3.0,14.3,79.3*,/,1.6,10.4
CCCCCCn1c(SCC(=O)OC)nc2c1c(=O)[nH]c(=O)n2C,-0.4,/,11.9,6.2,0.6,-0.8
c1ccc2c(c1)ncn2CCCCOc1ccc2c(c1)CCC2,/,/,87.7*,/,/,/
C[C@H]1CN([C@@H](C)CO)C(=O)c2cc(-c3ccc(F)cc3)cnc2O[C@H]1CN(C)C(=O)c1ccncc1,2.9,9.6,11.9[16.7 µM],-2.6,-3.4,/
C/C=C/c1ccc2c(c1)O[C@@H](CN(C)Cc1ccc(C(=O)O)cc1)[C@H](C)CN([C@H](C)CO)S2(=O)=O,0.7,22.1,15.0[16.7 µM],2.9,2.3,6.8
C[C@@H]1CN([C@@H](C)CO)C(=O)c2cc(-c3cncnc3)cnc2O[C@H]1CN(C)C(=O)Nc1ccc2c(c1)OCO2,-1.9,7.4,8.2[16.7 µM],2.9,7.9,/
Cn1cnc(S(=O)(=O)N[C@H]2C=C[C@H](CC(=O)NCC3CCCCC3)O[C@H]2CO)c1,0.1,-5.5,8.2[16.7 µM],4.6,-10.0,-15.3

# Bioassay records from PubChem BioAssay.
